Compounds without any hit were thinned out: in the full panel of roughly 83,000, 20% have a hit.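 Activity criterion: percent growth below 10, measured after cells in 96-well plates were exposed to a single compound concentration for 48 hours.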 Activity calls are given as the source filed them.
Tests used:
Test in all cases: NCI-60 one-dose screen, 48 h (100 = growth as untreated, 0 = no growth, -100 = all killed)
Conditions in all cases: 10 µM unless noted
NCI-H23 lung = system: NCI-H23 lung
NCI-H226 lung = system: NCI-H226 lung
NCI-H322M lung = system: NCI-H322M lung
HOP-62 NSCLC = system: HOP-62 NSCLC
NCI-H460 lung = system: NCI-H460 lung
HOP-92 NSCLC = system: HOP-92 NSCLC
A549/ATCC NSCLC = system: A549/ATCC NSCLC
786-0 renal = system: 786-0 renal
COLO 205 colon = system: COLO 205 colon
NCI-H522 lung = system: NCI-H522 lung

Measured: growth

c1ccc(C2NCCNC2c2ccccc2)cc1 (stereo unspecified)
inactive: NCI-H23 lung 103% | NCI-H226 lung 99.5% | NCI-H322M lung 100% | HOP-62 NSCLC 98.7% | NCI-H460 lung 109% | HOP-92 NSCLC 93.6% | A549/ATCC NSCLC 98.1% | 786-0 renal 107% | COLO 205 colon 103%

O=C(CBr)c1ccc(OC(=O)c2ccccc2)cc1
inactive: NCI-H23 lung 101% | NCI-H226 lung 113% | NCI-H322M lung 134% | HOP-62 NSCLC 99.9% | NCI-H460 lung 104% | HOP-92 NSCLC 88% | A549/ATCC NSCLC 100% | COLO 205 colon 109%

O=[N+]([O-])c1cc(-c2ccccc2)c(O)c([N+](=O)[O-])c1
active: HOP-92 NSCLC 3.74%
inactive: NCI-H23 lung 83.7% | NCI-H226 lung 82.5% | NCI-H322M lung 126% | HOP-62 NSCLC 92.5% | NCI-H460 lung 65.9% | A549/ATCC NSCLC 86.8% | COLO 205 colon 106%

CCc1cccc(CC)c1N1C(=O)C=CC1=O
inactive: NCI-H23 lung 108% | NCI-H226 lung 117% | NCI-H322M lung 95.3% | HOP-62 NSCLC 83.7% | NCI-H460 lung 96.1% | NCI-H522 lung 91.6% | A549/ATCC NSCLC 71.9% | 786-0 renal 82.5% | COLO 205 colon 75.8%

CCN(CC)CC(O)CNc1ccc(NCC2CO2)c2c1C(=O)c1ccccc1C2=O (stereo unspecified)
active: NCI-H23 lung -43% | NCI-H226 lung 0.0591% | NCI-H322M lung -16.7% | HOP-62 NSCLC -34.9% | NCI-H460 lung -43.9% | NCI-H522 lung -74.1% | A549/ATCC NSCLC 7.32% | 786-0 renal -21.7% | COLO 205 colon -40.8%

CCC1CCCCN1C(=S)N/N=C(\C)c1ccccn1 (stereo unspecified)
active: NCI-H226 lung 7.86% | NCI-H322M lung 8.13% | NCI-H460 lung -38.7% | NCI-H522 lung -18.6% | A549/ATCC NSCLC 2.7% | COLO 205 colon -37.5%
inactive: NCI-H23 lung 20.8% | HOP-62 NSCLC 10.2% | 786-0 renal 11.3%

CCOC(=O)c1[nH]c(C#N)c(C(=O)OCC)c1C
inactive: NCI-H23 lung 101% | NCI-H226 lung 95.9% | NCI-H322M lung 93.6% | HOP-62 NSCLC 101% | NCI-H460 lung 114% | NCI-H522 lung 97.9% | A549/ATCC NSCLC 98% | 786-0 renal 86.9% | COLO 205 colon 131%

Oc1ccc(Nc2ccc3ccccc3c2)cc1
inactive: NCI-H23 lung 69% | NCI-H226 lung 89.2% | NCI-H322M lung 33.9% | HOP-62 NSCLC 57.4% | NCI-H460 lung 59.4% | HOP-92 NSCLC 55.9% | A549/ATCC NSCLC 55.3% | 786-0 renal 46.7% | COLO 205 colon 96.1%

CCCCCC[C@@H](O)C/C=C\CCCCCCCC(=O)OCCOC
inactive: NCI-H23 lung 101% | NCI-H226 lung 101% | NCI-H322M lung 104% | HOP-62 NSCLC 88.9% | NCI-H460 lung 107% | HOP-92 NSCLC 79.2% | A549/ATCC NSCLC 94.3% | COLO 205 colon 115%

O=C(Nc1ccc(Cl)c(Cl)c1)Nc1ccccc1O
inactive: NCI-H23 lung 64.9% | NCI-H226 lung 96.9% | NCI-H322M lung 87.3% | HOP-62 NSCLC 88.8% | NCI-H460 lung 79.5% | NCI-H522 lung 26.8% | A549/ATCC NSCLC 37.2% | 786-0 renal 99.6% | COLO 205 colon 85.3%

NC(=S)N/N=C\c1nccc2c(C(F)(F)F)cccc12
inactive: NCI-H23 lung 13.4% | COLO 205 colon 17.8%
active: NCI-H226 lung -0.105% | NCI-H322M lung 4.15% | HOP-62 NSCLC -5.75% | NCI-H460 lung 0.121% | NCI-H522 lung -30.5% | A549/ATCC NSCLC 3.44% | 786-0 renal -24.7%

CCc1oc2ccccc2c1C(=O)c1cc(Br)c(O)c(Br)c1
inactive: NCI-H23 lung 52.9% | NCI-H226 lung 84% | NCI-H322M lung 118% | HOP-62 NSCLC 81.8% | NCI-H460 lung 86.9% | NCI-H522 lung 30.8% | A549/ATCC NSCLC 66.5% | 786-0 renal 68.2%

Oc1c(Cl)cc(Cl)cc1C(c1cc(Cl)cc(Cl)c1O)C(Cl)(Cl)Cl
active: NCI-H23 lung -19.9% | NCI-H226 lung 5.37% | NCI-H322M lung -21.8% | HOP-62 NSCLC -6.29% | NCI-H460 lung -20.7% | NCI-H522 lung -12.8% | A549/ATCC NSCLC 1.48% | 786-0 renal 9.47% | COLO 205 colon -90.9%

CCCCC(CCc1ccc([N+](=O)[O-])cc1)(C(C)=O)C(=O)OCC (stereo unspecified)
inactive: NCI-H23 lung 95.7% | NCI-H226 lung 89.7% | NCI-H322M lung 108% | HOP-62 NSCLC 102% | NCI-H460 lung 105% | NCI-H522 lung 104% | A549/ATCC NSCLC 100% | 786-0 renal 98.2% | COLO 205 colon 111%

Nc1cccc2cccc([N+](=O)[O-])c12
inactive: NCI-H23 lung 101% | NCI-H226 lung 94.8% | NCI-H322M lung 114% | HOP-62 NSCLC 97.8% | NCI-H460 lung 112% | NCI-H522 lung 104% | A549/ATCC NSCLC 106% | 786-0 renal 100% | COLO 205 colon 94.1%

CCCCCCCCCCCC[n+]1ccccc1 (tested in a mixture with another compound)
inactive: NCI-H226 lung 11.3% | NCI-H322M lung 31.9%
active: NCI-H23 lung -2.11% | HOP-62 NSCLC -24.3% | NCI-H460 lung 0.69% | NCI-H522 lung -53% | A549/ATCC NSCLC -32.3% | 786-0 renal -50%

Cc1ccc(NC2=CC(=O)C(=O)c3ccccc32)cc1
inactive: NCI-H522 lung 18.8% | 786-0 renal 34.8%
active: NCI-H23 lung -31.2% | NCI-H226 lung -67.9% | NCI-H322M lung -12.5% | HOP-62 NSCLC -86.2% | NCI-H460 lung 5.26% | A549/ATCC NSCLC -36.5% | COLO 205 colon -68.5%

Cc1cc(C)c(C#N)c(Sc2nc(C)c([N+](=O)[O-])c(C)c2C#N)n1
inactive: NCI-H23 lung 60.2% | NCI-H226 lung 111% | NCI-H322M lung 83.6% | HOP-62 NSCLC 72.8% | NCI-H460 lung 89.9% | A549/ATCC NSCLC 77% | 786-0 renal 103% | COLO 205 colon 37.8%
active: HOP-92 NSCLC -1.8%

CC1(O)CCCCCC1
inactive: NCI-H23 lung 98.4% | NCI-H226 lung 99.1% | NCI-H322M lung 93.1% | HOP-62 NSCLC 87.7% | NCI-H460 lung 107% | NCI-H522 lung 112% | A549/ATCC NSCLC 103% | 786-0 renal 95.7% | COLO 205 colon 107%

CC(=O)C1Cc2ccccc2C1=O (stereo unspecified)
inactive: NCI-H23 lung 95.4% | NCI-H226 lung 103% | NCI-H322M lung 89.5% | HOP-62 NSCLC 90.5% | NCI-H460 lung 111% | NCI-H522 lung 122% | A549/ATCC NSCLC 106% | 786-0 renal 103% | COLO 205 colon 121%

COc1cc(/C=C/c2ccnc3ccccc23)cc(OC)c1OC
inactive: NCI-H23 lung 26.5% | NCI-H226 lung 38.3% | NCI-H322M lung 65.7% | HOP-62 NSCLC 28.1% | NCI-H460 lung 22.4% | NCI-H522 lung 26.8% | A549/ATCC NSCLC 37% | 786-0 renal 39.6% | COLO 205 colon 22.5%

CCCCCCCCCCCC[n+]1ccc2ccccc2c1
active: NCI-H23 lung -33.4% | NCI-H226 lung 4.19% | HOP-62 NSCLC -33.2% | NCI-H460 lung -13.5% | NCI-H522 lung -39.2% | A549/ATCC NSCLC 6.68% | 786-0 renal -62.8% | COLO 205 colon -80.2%
inactive: NCI-H322M lung 17%

CCC(=O)c1cc([N+](=O)[O-])c(Br)s1
inactive: NCI-H23 lung 93.4% | NCI-H226 lung 99.1% | NCI-H322M lung 101% | HOP-62 NSCLC 101% | NCI-H460 lung 108% | HOP-92 NSCLC 89.1% | A549/ATCC NSCLC 105% | 786-0 renal 109% | COLO 205 colon 11.5%

Cc1ccc(Nc2ccc(O)c3c2C(=O)c2c(O)ccc(Nc4ccc(C)cc4)c2C3=O)cc1
inactive: NCI-H23 lung 101% | NCI-H226 lung 95.6% | NCI-H322M lung 128% | HOP-62 NSCLC 101% | NCI-H460 lung 105% | NCI-H522 lung 94.8% | A549/ATCC NSCLC 99.1% | 786-0 renal 102% | COLO 205 colon 108%

CC(C)c1ccc(Nc2n[nH]c(=S)s2)cc1
inactive: NCI-H23 lung 87.1% | NCI-H226 lung 105% | NCI-H322M lung 102% | HOP-62 NSCLC 99.4% | NCI-H460 lung 114% | HOP-92 NSCLC 82.6% | A549/ATCC NSCLC 101% | 786-0 renal 96.8% | COLO 205 colon 116%

c1csc(-c2[nH]nc3c2CCc2ccccc2-3)c1
inactive: NCI-H23 lung 95.8% | NCI-H226 lung 80.9% | NCI-H322M lung 55.4% | HOP-62 NSCLC 91.1% | NCI-H460 lung 55% | NCI-H522 lung 101% | A549/ATCC NSCLC 89.1% | 786-0 renal 103%
active: COLO 205 colon -11.2%

COC(=O)c1nc(=S)[nH]c(C(=O)OC)c1C(=O)c1ccc(Cl)c(Cl)c1
inactive: NCI-H23 lung 103% | NCI-H226 lung 102% | NCI-H322M lung 107% | HOP-62 NSCLC 115% | NCI-H460 lung 111% | NCI-H522 lung 101% | A549/ATCC NSCLC 105% | 786-0 renal 107% | COLO 205 colon 120%

O=C(c1ccccc1)C(Br)C(Br)c1ccccc1 (stereo unspecified)
inactive: NCI-H23 lung 104% | NCI-H226 lung 109% | NCI-H322M lung 121% | HOP-62 NSCLC 103% | NCI-H460 lung 103% | HOP-92 NSCLC 46% | A549/ATCC NSCLC 99.2%
active: COLO 205 colon 6.72%

CC(C)=C1C=C2CC[C@@H]3[C@](C)(CCC[C@@]3(C)C(=O)O)[C@H]2CC1
inactive: NCI-H23 lung 101% | NCI-H226 lung 103% | NCI-H322M lung 94.8% | HOP-62 NSCLC 93.6% | NCI-H460 lung 106% | NCI-H522 lung 96.2% | 786-0 renal 95.9% | COLO 205 colon 107%

S=C=Nc1ccc(N2CCOCC2)cc1
inactive: NCI-H23 lung 92.1% | NCI-H226 lung 86% | NCI-H322M lung 96.1% | HOP-62 NSCLC 89.6% | NCI-H460 lung 99.8% | NCI-H522 lung 74.4% | A549/ATCC NSCLC 89.8% | 786-0 renal 89.8% | COLO 205 colon 97.4%

O=[N+]([O-])C=C(c1ccccc1)c1ccccc1
inactive: NCI-H23 lung 81.9% | NCI-H226 lung 88.6% | NCI-H322M lung 88% | HOP-62 NSCLC 73.7% | NCI-H460 lung 88.4% | NCI-H522 lung 72.7% | A549/ATCC NSCLC 79.5% | 786-0 renal 89.2% | COLO 205 colon 114%

OC(c1cc(C23CC4CC(CC(C4)C2)C3)nc2c(Cl)cc(Cl)cc12)C1CCCCN1 (stereo unspecified)
active: NCI-H23 lung -53.9% | NCI-H226 lung -69.4% | NCI-H322M lung -19.3% | HOP-62 NSCLC -88.6% | NCI-H460 lung -71.4% | NCI-H522 lung -81% | A549/ATCC NSCLC -74.6% | 786-0 renal -55% | COLO 205 colon -87.2%

Source: PubChem BioAssay (NCI)
